# Results as given in the supplement of paper PMC12494721.
# Where a name gives a salt, the structure may show the parent alone. Unmarked numbers belong to inactive results.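 How the source made its calls: for the amine columns active = adjusted P below 0.05 in both replicates with a change the same way and a mean fold change under 0.8 or over 1.25; inactive = the rest.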
# Tested on: Clostridium sporogenes DSM 1664
# Assay: fold change of Tryptamine concentration vs plate DMSO controls (fold change (ratio)); higher = more amine produced, active = hit call of the paper (significant change in both replicates, either direction)
# Details: incubation time: 27 h, anaerobic, 37 °C
# Method in brief: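 Each value is the fold change relative to DMSO-only wells on the same plate. Four gut bacterial strains were grown anaerobically in mGAM at 37 °C for 27 h in 80 µL wells, starting at OD 0.1 before a 1:1 dilution, with compounds at 20 µM final (sweeteners 50 µM). Whole cultures were extracted with cold acetonitrile/methanol containing 0.1% formic acid, centrifuged, and amines were quantified by LC–triple-quadrupole MS (dynamic MRM) against external calibration curves with within-batch drift correction. Values are means of 2 biological replicates.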
row,Compound,fold change of Tryptamine concentration
1,COc1ccc(CC(C)NCC(O)c2ccc(O)c(NC=O)c2)cc1 (configuration not stated) [Formoterol fumarate] (20 µM),1.03
2,CCN(CC)CCc1nc(-c2ccccc2)no1 [Oxolamine citrate salt] (20 µM),1.04
3,O=C(O)c1cc(-c2ccc(F)cc2F)ccc1O [Diflunisal] (20 µM),1.01
4,NC(=O)NC1NC(=O)NC1=O (configuration not stated) [Allantoin] (20 µM),1.11
5,CN1CCCN=C1/C=C/c1cccs1 [Pyrantel tartrate] (20 µM),1.02
6,CCN1CCN(c2cc3c(cc2F)c(=O)c(C(=O)O)cn3C2CC2)CC1 [Enrofloxacin] (20 µM),0.0498 (active)
7,CCCNC(C)C(=O)Nc1c(C)csc1C(=O)OC (configuration not stated) [Articaine hydrochloride] (20 µM),1.06
8,CCN(CC)CC(=O)Nc1c(C)cccc1C [Lidocaine hydrochloride] (20 µM),1.01
9,CCn1cc(C(=O)O)c(=O)c2cc(F)c(N3CCNC(C)C3)c(F)c21 (configuration not stated) [Lomefloxacin hydrochloride] (20 µM),0.0603 (active)
10,C[C@]12CCC(=O)C=C1CC[C@@H]1[C@@H]2C(=O)C[C@@]2(C)[C@H]1CC[C@]2(O)C(=O)CO [Cortisone] (20 µM),0.974
11,CCN(CC)CCNC(=O)c1cc(Cl)c(N)cc1OC [Metoclopramide monohydrochloride] (20 µM),0.988
12,C[C@@H](CN1CC(=O)NC(=O)C1)N1CC(=O)NC(=O)C1 [Dexrazoxane hydrochloride] (20 µM),0.997
